{
  "source": "PubChem BioAssay AID2315",
  "about": "(National Center for Advancing Translational Sciences (NCATS), 2010)",
  "note": "The whole screen tested about 290,000 compounds, of which about 27,000 (9.3%) were called active. Only a selection was taken, and actives are over-represented in it overall. A number with no mark means an inactive call. Cut-off read from the data, not from the text of the source: active = inhibition mostly above about 28% (no sharp cut-off); inactive = mostly below about 43%.",
  "data": [
    {"assay": "A qHTS for Small Molecule Inhibitors of Shiga Toxin; note: 0% is about no effect", "settings": "Vero cells, Shiga toxin protein synthesis inhibition reporter; at 38.7 µM, hits give high values", "values": [
      {"smiles": "CCn1c(SCC(=O)NC2CCCC2)nnc1-c1ccoc1C", "inhibition": "-5.62%"},
      {"smiles": "CC(C)C(OC(=O)c1cccs1)C(=O)NC1CCCCC1", "note": "(stereo unspecified)", "inhibition": "8.34%"},
      {"smiles": "O=[N+]([O-])c1ccc(N(CCO)Cc2ccccc2)c([N+](=O)[O-])c1", "inhibition": "6.65%"},
      {"smiles": "COc1ccc(C(=O)NC2CC2)cc1OC1CCN(Cc2ccc(SC)cc2)CC1", "inhibition": "-0.345%"},
      {"smiles": "O=C(N/N=C/c1cccnc1)c1cc2ccccc2cc1O", "inhibition": "87.2% (active)"},
      {"smiles": "O=C(C[n+]1ccccc1)N/N=C/c1ccc(O)cc1", "inhibition": "30.3%"},
      {"smiles": "COc1ccc(S(=O)(=O)Nc2ccc3c(c2)OCO3)cc1Cl", "inhibition": "-1.27% (active)"},
      {"smiles": "O=C(Cn1cc(C(=O)c2cccs2)c2ccccc21)NCc1cccs1", "inhibition": "16.3% (active)"},
      {"smiles": "Cc1ccc(C(=O)c2coc3ccc(O)c(CN(C)C)c23)cc1", "inhibition": "-0.742%"},
      {"smiles": "O=C(CSCc1cccs1)N1CCCC1", "inhibition": "55.4% (active)"},
      {"smiles": "COc1ccc(-n2nc(C(=O)NCC(=O)N3CCCCCC3)c3ccccc3c2=O)cc1Cl", "inhibition": "-9.59%"},
      {"smiles": "Cc1cccc(C)c1OCCN1CCOCC1", "inhibition": "1.56%"},
      {"smiles": "COc1ccccc1-c1noc(CSc2nc(C)cc(=O)[nH]2)n1", "inhibition": "-3.44%"},
      {"smiles": "COc1cccc(CNC(=O)C2CCCN(S(=O)(=O)N3CC(C)CC(C)C3)C2)c1", "note": "(stereo unspecified)", "inhibition": "-1.73%"},
      {"smiles": "CC(C(=O)c1ccc(-c2ccccc2)cc1)[n+]1cccc(Br)c1", "note": "(stereo unspecified)", "inhibition": "-5.48%"},
      {"smiles": "COc1ccc(CCNC(=O)c2c(C)nn(-c3ccccc3)c2Cl)cc1", "inhibition": "15.3%"},
      {"smiles": "Cc1ccc(Oc2cc(NC(=O)CCCn3nc(C)c([N+](=O)[O-])c3C)cc([N+](=O)[O-])c2)cc1", "inhibition": "9.13%"},
      {"smiles": "CCCc1cc(=O)oc2c(C)c(OC(C)C(=O)NCC(O)c3ccccc3)ccc12", "note": "(stereo unspecified)", "inhibition": "-4.11%"},
      {"smiles": "C=CCSc1nsc(NC(=O)Nc2cccc(C(C)=O)c2)n1", "inhibition": "22.6%"},
      {"smiles": "COc1ccc(-c2cn3ccsc3n2)cc1", "inhibition": "43.6% (active)"},
      {"smiles": "COc1cc(Cl)ccc1OCc1cc(C(=O)N(C)CCc2c(C)n[nH]c2C)no1", "inhibition": "18.3%"},
      {"smiles": "CC(=O)Nc1ccc(N2C(=O)C3C4C=CC(CC4)C3C2=O)cc1", "note": "(stereo unspecified)", "inhibition": "11.7%"},
      {"smiles": "Cc1noc(C)c1C(=O)N1CCOCC1", "inhibition": "-7.37%"},
      {"smiles": "CN(Cc1ccccc1)C(=O)C1CCCN(c2ncnc3c2nc2n3CCCCC2)C1", "note": "(stereo unspecified)", "inhibition": "21.9%"},
      {"smiles": "COC(=O)c1ccc(CN2C(=O)NC(c3ccccc3)(c3ccccc3)C2=O)o1", "inhibition": "21.7%"},
      {"smiles": "CC[C@H](C)[C@H](NC(=O)[C@H](Cc1ccc(O)cc1)NC(=O)[C@@H](NC(=O)[C@H](CCCN=C(N)N)NC(=O)[C@@H](N)CC(=O)O)C(C)C)C(=O)N[C@@H](Cc1cnc[nH]1)C(=O)N1CCC[C@H]1C(=O)N[C@@H](Cc1ccccc1)C(=O)O", "inhibition": "15%"},
      {"smiles": "CC(=O)NC(=S)Nc1ccc(NC(=S)NC(=O)c2ccc([N+](=O)[O-])cc2)cc1", "inhibition": "-11.1%"},
      {"smiles": "O=C1CCc2cc(S(=O)(=O)N3CCC(C(=O)NCc4ccccc4Cl)CC3)ccc2N1", "inhibition": "-4.83%"},
      {"smiles": "Cc1nc2cc(-c3ccc(F)cc3)nn2c(N2CCOCC2)c1C", "inhibition": "62.6%"},
      {"smiles": "Cc1nc2ccccc2c(=O)n1-c1ccc(Cl)cc1Cl", "inhibition": "-14.3%"},
      {"smiles": "Cc1nnc(SCC(=O)Nc2cccc(N)c2)n1-c1ccccc1", "inhibition": "4.15%"},
      {"smiles": "Cc1ccc2c(c1)c1ncn(CCC3=CCCCC3)c(=O)c1n2C", "inhibition": "1.3%"},
      {"smiles": "COc1ccc(-c2[nH]nc(-c3ccccc3)c2-c2nc3ccccc3[nH]2)cc1", "inhibition": "-19.5%"},
      {"smiles": "CC1CCCC(C)N1/N=C/c1ccccc1OC(F)F", "note": "(stereo unspecified)", "inhibition": "-12.3%"},
      {"smiles": "O=C(COC(=O)C1CCCCC1)Nc1ccc([N+](=O)[O-])cc1", "inhibition": "30.9%"},
      {"smiles": "Cc1ccc(CSc2nc3[nH]ncc3c(=O)[nH]2)cc1", "inhibition": "136% (active)"},
      {"smiles": "O=C(NCc1ccco1)C(c1ccncc1)N(C(=O)Cn1nnc2ccccc21)c1ccccc1", "note": "(stereo unspecified)", "inhibition": "-3.36%"},
      {"smiles": "CCc1cccc(NC(=O)CCCN2C(=O)C(c3ccccc3)Oc3cccnc32)c1", "note": "(stereo unspecified)", "inhibition": "-2.72%"},
      {"smiles": "COc1ccc(C(=O)C2CCCN(S(=O)(=O)c3cccc(C)c3)C2)c(C)c1", "note": "(stereo unspecified)", "inhibition": "-2.5%"},
      {"smiles": "Cc1cc(C)cc(N(CC(=O)NC2CCCC2)C(=O)CCC(=O)Nc2nccs2)c1", "inhibition": "20.2%"},
      {"smiles": "CNS(=O)(=O)c1cccc(C(=O)NCC2CCCCC2)c1", "inhibition": "10.6%"},
      {"smiles": "C=CCn1c(-c2sc(-c3ccccc3)nc2C)n[nH]c1=S", "inhibition": "24.9%"},
      {"smiles": "N#Cc1nc(Cc2cccc3ccccc23)oc1NCc1ccc2c(c1)OCO2", "inhibition": "12.3%"},
      {"smiles": "O=C1COc2ccc(S(=O)(=O)NCCc3ccc(Cl)cc3)cc2N1", "inhibition": "2.79%"},
      {"smiles": "O=C(Cc1ccccc1)N1CCN(S(=O)(=O)c2ccc([N+](=O)[O-])cc2)CC1", "inhibition": "-23.6%"},
      {"smiles": "Cc1ccc(C(=O)N/C(=C/c2cccs2)C(=O)NCC2CCCO2)cc1", "note": "(stereo unspecified)", "inhibition": "16.9%"},
      {"smiles": "CC(C)(C)c1cc[n+](-c2[nH]c(=O)sc2/C=N/N=C(\\[O-])c2ccccc2)cc1", "inhibition": "25.8%"},
      {"smiles": "CC(C)(C)OC(=O)NNc1c2ccccc2nc2ccccc12", "inhibition": "77%"},
      {"smiles": "CCOC(=O)C1=C(c2ccccc2)NC(=O)NC1c1cc(OC)c(OC)cc1OC", "note": "(stereo unspecified)", "inhibition": "-5.08%"},
      {"smiles": "C=C(C)CSc1nnc(-c2ccc(C)cc2)n1N", "inhibition": "130% (active)"},
      {"smiles": "Cc1cccc(-c2nc(CS(=O)CC(=O)NC(C)CCc3ccccc3)c(C)o2)c1", "note": "(stereo unspecified)", "inhibition": "-4.68%"},
      {"smiles": "CC(=O)c1ccc2c(c1)c1ccccc1n2CC(C)C", "inhibition": "-9.15%"},
      {"smiles": "CN(C)c1nc(NN)nc(Nc2ccc(F)cc2)n1", "inhibition": "-6.82%"},
      {"smiles": "CCOC(=O)C1(Cc2cccc(OC)c2)CCN(C(C)COC)CC1", "note": "(stereo unspecified)", "inhibition": "-0.932%"},
      {"smiles": "COc1ccc(Cn2c(=S)[nH]c3cc(C(=O)NCCCN4CCOCC4)ccc3c2=O)cc1", "inhibition": "18.7%"},
      {"smiles": "CC[C@@H](C)[C@H](NC(=O)CCc1c(C)c2cc3c4c(oc3c(C)c2oc1=O)CCCC4)C(=O)O", "inhibition": "22.3%"},
      {"smiles": "CCOC(=O)c1cc2ccccc2n1CC(=O)c1ccccc1", "inhibition": "3.23%"},
      {"smiles": "O=C(c1cccs1)N1CCC(c2nc3ccccc3s2)CC1", "inhibition": "18.9%"},
      {"smiles": "Cc1ccc(Nc2nc(Cl)c(C=O)s2)cc1", "inhibition": "39.5% (active)"},
      {"smiles": "c1ccc(-c2cn3cccnc3n2)cc1", "inhibition": "58.5% (active)"},
      {"smiles": "O=S(=O)(NCCc1csc(-c2ccccc2)n1)c1cccnc1", "inhibition": "129% (active)"},
      {"smiles": "CN1CCNC(=O)C1CC(=O)NCCC1=CCCCC1", "note": "(stereo unspecified)", "inhibition": "-5.56%"},
      {"smiles": "Cc1cc(-c2n[nH]c(=S)n2-c2ccc(C)c(C)c2)no1", "inhibition": "6.5%"},
      {"smiles": "Cc1cccc(NC(=O)c2cccnc2Cl)n1", "inhibition": "21.6%"},
      {"smiles": "COc1ccc(N=Nc2c(-c3ccc(OC)cc3)[nH]oc2=O)cc1", "inhibition": "-1.4%"},
      {"smiles": "CCNCc1cc2cc(C)ccc2[nH]c1=O", "inhibition": "12%"},
      {"smiles": "O=C(NC(=O)c1ccccc1)Nc1ccccc1O", "inhibition": "105% (active)"},
      {"smiles": "O=C(Nc1ccc([N+](=O)[O-])cc1)C1CC12CCC2", "note": "(stereo unspecified)", "inhibition": "76.1% (active)"},
      {"smiles": "CCC(=O)Nc1ccc2nn(-c3ccc(F)cc3)nc2c1", "inhibition": "74.1% (active)"},
      {"smiles": "COc1ccc(CNC(=O)C2CC(c3ccc(C(F)(F)F)cc3)=NO2)cc1", "note": "(stereo unspecified)", "inhibition": "-4.35%"},
      {"smiles": "Cc1ccc(-c2nnc(-c3ccc(NC(=O)c4cccs4)cc3)o2)cc1", "inhibition": "-3.6%"},
      {"smiles": "Cn1ccc(NC(=O)Nc2ccc(Cl)cc2)n1", "inhibition": "93% (active)"},
      {"smiles": "COc1ccc(NC(=S)N2CCCC(CO)C2)c(OC)c1", "note": "(stereo unspecified)", "inhibition": "-3.35%"},
      {"smiles": "COC(=O)[C@@H](Cc1ccccc1)NC(=O)NCCc1ccccc1", "inhibition": "15.6%"},
      {"smiles": "COc1ccc(/C=C2\\SC(=N)N(c3ccc(F)cc3)C2=O)cc1", "inhibition": "-5.41%"},
      {"smiles": "C[C@@H]1O[C@@H](OC[C@H]2O[C@@H](Oc3cc(O)c4c(c3)O[C@H](c3ccc(O)c(O)c3)CC4=O)[C@H](O)[C@@H](O)[C@@H]2O)[C@H](O)[C@H](O)[C@H]1O", "inhibition": "-8.25%"},
      {"smiles": "Cc1ccc(-c2nnc(Nc3ccc(C(=O)N(C)C)cc3)c3ccccc23)cc1S(N)(=O)=O", "inhibition": "1.45%"},
      {"smiles": "Cc1ccc(NC(=O)C2CCN(S(=O)(=O)c3ccc4c(c3)NC(=O)CO4)CC2)cc1C", "inhibition": "-2.09%"},
      {"smiles": "CCN(CC)S(=O)(=O)c1ccc(C(=O)N2CCN(C3=NS(=O)(=O)c4ccccc43)CC2)cc1", "inhibition": "16.6%"},
      {"smiles": "Cn1nnc(NC(=O)CSc2ncn[nH]2)n1", "inhibition": "-18.1%"},
      {"smiles": "CCc1ccc(NC(=O)CN2C(=O)CSC2=O)cc1", "inhibition": "53.9% (active)"},
      {"smiles": "CC1(C)CC(=O)C2=C(C1)Nc1cc(C(=O)c3ccccc3)ccc1NC2c1ccccn1", "note": "(stereo unspecified)", "inhibition": "-5.56%"},
      {"smiles": "O=C(Nc1cccn(Cc2ccccc2Cl)c1=O)NC1CCCCC1", "inhibition": "33%"},
      {"smiles": "CCOC(=O)c1cc2cc3ccccc3cc2oc1=O", "inhibition": "43.1% (active)"},
      {"smiles": "COc1ccc(C(=O)NC2CC(C)(C)Cc3c2cnn3-c2ccccc2)c(OC)c1", "note": "(stereo unspecified)", "inhibition": "-3.27%"},
      {"smiles": "COc1cc2cc(C(=O)N/N=C/c3cccc(OC)c3OC)[nH]c2cc1OC", "inhibition": "3.08%"},
      {"smiles": "NS(=O)(=O)c1ccc2nc(NC(=O)C3=COCCO3)sc2c1", "inhibition": "31.7% (active)"},
      {"smiles": "O=C(NC(=S)Nc1ccccc1C(=O)O)c1ccc(-c2ccc(Br)cc2)o1", "inhibition": "125% (active)"},
      {"smiles": "CSc1ccc(/C=N\\NC(=O)COc2ccc(Cl)cc2Br)cc1", "inhibition": "59.9%"},
      {"smiles": "Cc1cc(C(=O)OCC(=O)Nc2nnc(C(C)C)s2)c2ccccc2n1", "inhibition": "-2.62%"},
      {"smiles": "Cn1c(SCC(=O)c2ccc(F)cc2)nnc1-c1ccccn1", "inhibition": "21.4%"},
      {"smiles": "COc1ccccc1C(=O)NC(=S)NC12CC3CC(CC(C3)C1)C2", "inhibition": "-21.8%"},
      {"smiles": "CCn1c(=O)n(CC)c2cc(N3CCCC3)c(NC(=O)c3ccccc3Br)cc21", "inhibition": "-6.78%"},
      {"smiles": "O=C(Nc1nnc(CCc2ccccc2)s1)C1CCCO1", "note": "(stereo unspecified)", "inhibition": "39.5%"},
      {"smiles": "COc1ccc(CN2CCC(=O)c3ccccc3S2(=O)=O)cc1", "inhibition": "-3.72%"},
      {"smiles": "CC(C)(C)c1ccccc1NC(=O)CN1C(=O)NC2(CCCC2)C1=O", "inhibition": "-11.9%"}
    ]}
  ]
}
